Source: PubChem
The list is not random: actives were taken first. Their share in the collection is about 4%.
ADAM17 inh = ADAM17 inhibition, QFRET primary screen; P78536; recombinant ADAM17, EDANS/DABCYL FRET peptide cleavage; inhibition, % at 6.95 µM; 370,000 compounds, 0.83% hits; AID 720648;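 active means inhibition above the mean of compounds lying between control limits plus 3 SD, set per campaign, cut at about 8.5% in these data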;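 further: 0% = DMSO-only wells as the low control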
Target sequence (P78536 215-824 limits assumed): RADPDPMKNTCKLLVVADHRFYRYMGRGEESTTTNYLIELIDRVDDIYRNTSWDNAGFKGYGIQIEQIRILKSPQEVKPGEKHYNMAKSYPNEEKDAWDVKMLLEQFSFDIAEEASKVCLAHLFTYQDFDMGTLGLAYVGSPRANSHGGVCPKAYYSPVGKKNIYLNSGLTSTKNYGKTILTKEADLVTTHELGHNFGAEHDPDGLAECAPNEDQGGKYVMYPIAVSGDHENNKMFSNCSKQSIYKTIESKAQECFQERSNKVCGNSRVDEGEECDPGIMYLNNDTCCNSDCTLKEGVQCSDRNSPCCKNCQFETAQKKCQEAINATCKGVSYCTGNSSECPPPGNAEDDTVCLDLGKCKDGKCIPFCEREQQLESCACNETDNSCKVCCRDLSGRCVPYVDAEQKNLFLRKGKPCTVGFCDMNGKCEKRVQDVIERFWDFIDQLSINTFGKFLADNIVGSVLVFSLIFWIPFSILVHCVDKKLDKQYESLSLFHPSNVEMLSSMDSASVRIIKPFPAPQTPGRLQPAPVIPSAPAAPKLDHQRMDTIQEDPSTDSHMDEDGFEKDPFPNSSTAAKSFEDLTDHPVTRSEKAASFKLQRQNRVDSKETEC
aDG glyco act = alpha-DG glycosylation activation | Pro5-aDG cells, alpha-DG glycosylation AlphaScreen (IIH6); 0% Pro5, 100% B10-LARGE cell signal | activation, % at 10 µM | AID 624168 | 360,000 compounds, 0.22% hits;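 active means activation of at least 8% versus controls, or a plate z-score of at least 8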;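 further: Pro5 are CHO cells carrying HIG-tagged alpha-DG that lacks glycosylation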
NR3A LBD binder = modulators (binders) of human NR3A ligand-binding domain; NR3A LBD differential scanning fluorimetry, Tm shift; 0% = protein alone, 100% = glycine-bound protein; Tm shift relative to glycine control, % at 25 µM; 340,000 compounds, 2.5% hits; AID 1259313;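 active means melting temperature shift of at least 10% of the positive control shift, at one fixed dose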
ADAM10 inh = ADAM10 inhibition, QFRET primary screen. O14672. recombinant ADAM10, EDANS/DABCYL FRET peptide cleavage, 3 h. inhibition, % at 7 µM. 370,000 compounds, 0.62% hits;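 active means inhibition above a per-campaign cutoff equal to the mean of compounds falling between control-based bounds plus 3 SD, cut at about 20% in these data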;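 further: 0% = DMSO wells while the 100% control is not disclosed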
FAS TE block = blocks the thioesterase domain of human fatty acid synthase | P49327 | recombinant FAS-TE, OMFH fluorogenic substrate, fluorescence endpoint | 360,000 compounds, 0.67% hits | inhibition, % at 15 µM;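 active means compounds whose normalised, plate-corrected inhibition of enzyme fluorescence in the single-dose primary screen is 50% or more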;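 further: 0% = DMSO with enzyme and 100% = substrate without enzyme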
The depositor's hits bear a star; . = no result given.

SMILES	ADAM17 inh	aDG glyco act	NR3A LBD binder	ADAM10 inh	FAS TE block
CCOC(=O)c1cc2cc(F)ccc2nc1C	0.8	0.0	-1.0	-4.2	-6.8
COc1ccc(-c2csc(NC(C)=O)n2)cc1OC	-2.6	-0.1	3.8	-4.8	-4.9
CCn1c(SCC(=O)Nc2cccc(NC(=O)c3ccco3)c2)nnc1-c1cccs1	-0.9	0.0	4.1	4.9	-5.3
COc1ccc(Nc2nc3ccccc3s2)cc1	2.7	0.2	28.6*	12.7	10.7
Cc1cc(Nc2ccccc2)nn1C(=O)c1ccc(Cl)cc1	-4.8	-0.1	0.0	0.9	22.2
O=C(NCCO)c1cc2c([nH]c3ccccc32)c(-c2ccc(F)cc2)n1	-102.8	0.1	-0.2	-279.7	1.5
COC(=O)c1ccc(C(=O)OC)c(NC(=O)COC(=O)CC2CC3CCC2C3)c1 (configuration not stated)	-3.0	-0.2	18.7*	-12.9	27.9
Cc1ccc(S(=O)(=O)C2(C(=O)NC3CCCCC3)CC2)cc1	1.0	0.5	25.7*	5.8	-5.1
Cc1ccc(C)c(NC(=O)CN(C)C(=O)c2cccc(S(=O)(=O)N3CCN(Cc4ccccc4)CC3)c2)c1	-3.9	1.0	17.4*	1.7	3.5
Cc1c(Cc2ccccc2)c(=O)oc2c(O)c(O)ccc12	-30.8	0.6	10.1*	-81.7	15.3
COC(=O)[C@]1(C)N[C@H](CN(C)C(=O)Nc2ccccc2)[C@@H]2C(=O)N(C)C(=O)[C@@H]21	-3.3	-0.2	12.7*	-2.2	-15.3
Cc1[nH]c2ccccc2c1/C=N/NC(=O)c1cc(-c2ccncc2)nc2ccccc12	-6.8	-0.4	6.9	15.8	7.0
Cc1cccc(C)c1NC(=O)C(c1ccccc1)N1CCN(C)CC1 (configuration not stated)	-3.2	0.0	.	-11.7	.
O=C(Nc1ccc(S(=O)(=O)NCc2ccco2)cc1)c1ccc2ccccc2n1	-9.1	1.3	-5.6	-14.6	21.3
CC(=O)N1CC(C)Sc2ccc(S(=O)(=O)NCCc3ccccc3)cc21 (configuration not stated)	5.8	0.6	-4.9	-2.4	1.0
O=C(Cn1nnc(-c2cc(C(F)(F)F)cc(C(F)(F)F)c2)n1)NNC(=S)Nc1ccc(Cl)cc1	0.5	-0.1	35.9*	5.1	29.2
N#CCC(=O)Nc1ccc(C(=O)Nc2ccc3c(c2)OCO3)cc1	0.1	-0.1	29.1*	-1.2	-1.3
O=C(CCc1ccccc1)N[C@H]1[C@@H](OC(=O)c2cccnc2)CCC[C@]12C(=O)N(Cc1ccccc1)c1ccccc12	2.4	.	.	-3.3	.
O=C(Cc1ccc(Cl)cc1)Nc1ccc(-c2cc3ccccc3oc2=O)c(Cl)c1	-93.7	0.0	19.1*	-250.4	28.1
Cc1nn(-c2ccccc2)c(Cl)c1/C=N/NC(=O)c1ccccc1NS(=O)(=O)c1cccs1	1.6	0.1	16.1*	1.8	9.0
O=C(COC(=O)/C=C/c1ccc2c(c1)OCO2)NCc1ccc(F)cc1	-18.2	-0.3	.	-78.3	-4.7
Cc1sc(NC(=O)c2sc3nc4c(C)cccc4cc3c2N)c(C#N)c1C	-8.3	0.4	19.1*	-26.3	-10.0
O=C(Nc1ccc(F)cc1)Nc1csc2ccccc12	3.8	0.1	34.1*	11.8	7.2
COc1ccccc1CNC(=O)CCc1ccccc1	5.4	-0.1	1.6	9.4	-3.0
O=C(Nc1ccc(-c2nc3cccnc3s2)cc1)c1ccc(Br)o1	-58.6	-0.4	19.9*	-184.3	-3.5
SMILES	ADAM17 inh	aDG glyco act	NR3A LBD binder	ADAM10 inh	FAS TE block
O=C(NCCc1c[nH]c2ccccc12)c1ccc([N+](=O)[O-])cc1	-2.3	-0.1	24.6*	-0.3	20.2
CC(=O)c1ccc(NC(=O)Nc2ccc3c(c2)N(C)C(=O)CS3)cc1	1.5	0.4	19.2*	-12.6	0.3
C[C@@H]1CN([C@H](C)CO)C(=O)c2cccc(NC(=O)Nc3ccc(C(F)(F)F)cc3)c2O[C@H]1CN(C)S(=O)(=O)c1cccs1	4.9	-0.4	-1.4	17.1	31.6
COc1cc(/C=N/Nc2nnc3c(n2)[nH]c2ccccc23)ccc1O	-2.4	-0.3	9.7	-2.1	-5.5
C=CCn1c(=NC(=O)c2ccc(S(=O)(=O)N3CCCc4ccccc43)cc2)sc2cc(S(N)(=O)=O)ccc21	-0.8	0.3	13.0*	-9.7	13.2
O=C(c1ccccc1)c1nn(-c2ccccc2)c(=O)cc1C(F)(F)F	1.7	-0.2	12.2*	-0.6	6.7
Cn1nnnc1Sc1ncnc2scc(-c3ccccc3C(F)(F)F)c12	0.9	0.4	-1.1	-0.8	2.1
CCN1CCN(C2=C(NS(=O)(=O)c3ccc(Br)cc3)C(=O)c3ccccc3C2=O)CC1	3.4	7.7*	-5.8	1.1	-1.7
COC(=O)c1c(-c2ccc(OC)cc2)oc2ccc(-c3ccc(OC)nc3)cc12	-3.6	0.3	0.5	-12.6	19.6
CC(C)[C@@H](N)C(=O)N/N=C/c1ccc2nccnc2c1	-2.1	0.0	11.0*	-3.4	-5.1
O=C(Nc1ccc(OC(F)F)c(Cl)c1)c1cccc(OC(F)F)c1	.	1.1	34.4*	.	32.0
CCC1CCCCN1S(=O)(=O)c1ccc(NC(=O)c2ccncc2)cc1 (configuration not stated)	-3.6	3.1	3.5	7.0	3.2
O=C(NCCCCc1ccccc1)c1ccccc1	-1.4	0.0	0.5	3.5	-4.3
Cc1ccc(Cn2cc(COC(=O)NCCc3c[nH]c4ccccc34)nn2)cc1	-2.6	.	.	2.0	.
COc1ccc(N2C(=O)CC(N3CCC(O)(c4ccc(Cl)cc4)CC3)C2=O)cc1 (configuration not stated)	-0.1	0.3	-6.1	2.3	-7.8
COc1ccc(/C(C)=N/NC(=O)c2sccc2-n2cccc2)cc1	-7.1	0.1	-1.9	-13.0	9.4
O=C(Nc1ccc(C(F)(F)F)cc1)N1CCN(C(=O)c2ccco2)CC1	-4.1	0.0	-1.0	-9.8	-3.6
CN(C)C1=NC(=O)/C(=C\c2ccccc2)S1	0.1	-0.4	-1.0	12.5	-4.4
Cc1cc(Nc2ccccc2)n(C(=O)c2ccccc2)n1	-0.2	-0.4	18.2*	4.8	19.9
CC(C)(C)NC(=O)COc1ccc(CNc2ncn[nH]2)cc1	-4.3	0.0	2.7	-2.5	-3.1
CCOC(=O)COc1ccc(Br)cc1/C=C/c1[nH]c(=O)[nH]c(=O)c1[N+](=O)[O-]	-2.6	0.0	161.1*	-0.5	5.2
CCOC(=O)C1CCN(S(=O)(=O)c2ccc(-n3cnnn3)c(C)c2)CC1	-1.3	-0.1	0.6	-2.9	-1.1
Cc1ccc(NC(=O)c2cc3ccccc3o2)cc1Cl	-0.4	0.5	34.8*	-24.1	36.2
CCN(CC)S(=O)(=O)c1ccc(C(=O)NCCOC(=O)c2ccc(F)cc2F)cc1	0.8	-0.1	19.0*	0.6	1.5
O=[N+]([O-])c1ccccc1/C=C/C=N/n1c(-c2ccccc2)n[nH]c1=S	-1.3	-0.3	-7.9	7.5	-5.6
Cc1ccc(S(=O)(=O)c2c(C)nn(C(C)(C)C)c2OC(=O)C2CCCC2)cc1	3.4	-0.3	10.2*	2.4	19.4
O=C(Nn1c(SCc2cccc([N+](=O)[O-])c2)nc2ccccc2c1=O)c1ccccc1	5.7	-0.2	1.3	13.0	41.4
Cc1cc(Cl)ccc1NC(=O)CN1CCCC1	0.3	0.0	1.4	-0.4	-3.4
